Source: PubChem (National Center for Advancing Translational Sciences (NCATS))
JMJD2E inh – qHTS Assay for Inhibitors of Human Jumonji Domain Containing 2E (JMJD2E); Lysine-specific demethylase 4E (Homo sapiens), B2RXH2; JMJD2E catalytic domain, FDH-coupled NADH fluorescence (FDH is formaldehyde dehydrogenase); Potency, µM (top dose mostly 57.1 µM), inactives show at the top dose activity change, negative = inhibition, usual class: inhibitors; 230,000 compounds, 1.6% hits; AID 2147, 2009;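 also: potency is read from the fitted curve at half-maximal effect; 0% = wells with enzyme and -100% = buffer wells without enzyme; nearly all actives have a fitted effect of over 50% in size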
ALDH1A1 inh – qHTS Assay for Inhibitors of Aldehyde Dehydrogenase 1 (ALDH1A1). Aldehyde dehydrogenase 1A1 (Homo sapiens), P00352. Purified ALDH1A1, NADH fluorescence, propionaldehyde substrate. Potency, µM (doses to about 75.3 µM), without a hit: at the top dose activity, negative = inhibition, most hits filed as inhibitors. 220,000 compounds, 7.3% hits. AID 1030, 2008;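 also: potency is read from the fitted curve at half-maximal effect; plate controls were no enzyme wells and a reference inhibitor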
PNC assembly inh – High Content Assay for Compounds that inhibit the Assembly of the Perinucleolar Compartment. PC3M PTB-GFP, PNC prevalence imaging, 16 h; hits give low values. activity change (PNC), negative = inhibition, % at 10 µM. 140,000 compounds, 3.1% hits. AID 2417, 2010;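 active = readout at or below -70, meaning at least 70% loss of cells showing the perinucleolar compartment, a nuclear body marking cancer cells; inconclusive = readout between -30 and a set limit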;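 also: plate controls were DMSO wells for no effect and camptothecin positive control wells for full effect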
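Compounds are pinned in duplicate onto adhered PC3M cells stably expressing GFP-tagged PTB and incubated 16 h at 37 C. Cells are then fixed, nuclei stained with Hoechst, and PNC-positive cells counted.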
HPGD block – qHTS Assay for Inhibitors of HPGD (15-Hydroxyprostaglandin Dehydrogenase) | 15-hydroxyprostaglandin dehydrogenase [NAD(+)] (Homo sapiens), P15428 | purified HPGD, NADH fluorescence kinetic, PGE2 substrate | Potency, µM, for the others: top-dose activity change, negative = inhibition, actives largely listed as inhibitors | 150,000 compounds, 4.3% hits | AID 894, 2007; also: potency is read from the fitted curve at half-maximal effect
Target sequence (P15428 whole entry, looked up): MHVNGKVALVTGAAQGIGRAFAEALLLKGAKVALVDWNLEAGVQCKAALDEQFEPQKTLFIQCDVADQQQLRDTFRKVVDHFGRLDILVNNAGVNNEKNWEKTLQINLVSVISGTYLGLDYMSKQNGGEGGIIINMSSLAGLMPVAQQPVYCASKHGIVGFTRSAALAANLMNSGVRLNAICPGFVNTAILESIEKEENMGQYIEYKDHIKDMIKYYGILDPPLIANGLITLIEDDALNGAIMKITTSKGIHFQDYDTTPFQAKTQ
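NADH formation kinetics: reaction with 30 uM PGE2 and 1 mM NAD+ (final), 20 nM enzyme, Tris-HCl pH 8 with Tween 20, after 15 min compound preincubation at room temperature. Fluorescence change, last versus first of five reads.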
Active calls of the source: *; u = inconclusive; x = no result shown; ! = a repeat was not active; [ ] = remark or other dose. The list is not random: actives were taken first. Their share in the collection is about 11%. Unless noted, calls follow the shape of the dose curve; as a rule, active = well fitted inhibition curve with a large enough effect (not every such curve was filed as active); inconclusive = small, poorly fitted or top-dose-only effect, or another doubt; inactive = no such curve, though single readings can be large or run the other way. Unless noted, % is scaled to controls: 0 for no effect and ±100 for the full control effect.

SMILES	JMJD2E inh	ALDH1A1 inh	PNC assembly inh	HPGD block
C[C@H]1COC2=C1C(=O)C(=O)c1c2ccc2c1CCCC2(C)C	u	12.6µM*	x	x
Cc1ccc(-n2c(C)cc(/C=C3/C(=O)NC(=O)N(C)C3=O)c2C)cc1	-18.1%	u	-84.6*	-1.9%
COC(=O)CSc1n[nH]c(=S)s1	-15.6%	11.2µM*	17.2	39.8µM*
CCOC(=O)CSc1nn(-c2ccccc2)c(=S)s1	0.8%	u	x	x
Cc1cccc(C(=O)NC(Oc2ccccc2)C(Cl)(Cl)Cl)c1 (stereo not drawn)	-3.7%	-3.8%	6.1	-9.7%
CCCCCCN=C(C)c1c(O)n(Cc2ccccc2)c(=O)[nH]c1=O	10.0%	7.4%	-111.4*	-26.3%
NNC(=O)c1nn(-c2ccccc2)cc1O	14.3%	u	x	x
N[C@@H](CSC1c2ccccc2-c2ccccc21)C(=O)O	x	7.1%[13.5 µM]	x	-4.4%
C=C(C)CSc1nc2ncc(Cl)cc2[nH]1	3.9%	5.2%	24.2	12.6µM*
NC1CCc2cc(O)c(O)cc2C1 (stereo not drawn)	u	7.94µM*!	x	-13.8%
Oc1c(Cl)cccc1Cl	x	15.4%	x	-14.3%
CC1COC2=C1C(=O)C(=O)c1c2ccc2c1CCCC2(C)C (stereo not drawn)	u	22.4µM*	x	20µM*
Cc1cc(C)cc(C(=O)OC2C[C@H]3CC[C@@H](C2)N3C)c1 (stereo partly drawn)	11.0%	6.5%	x	-2.7%
C=C1C/C(=C\C)C(=O)O[C@@H]2CCN3CC=C(COC(=O)[C@@]1(C)O)[C@H]23	u	18.1%[20.9 µM]	x	3.3%
c1cc(CCN2CCCCC2)ccn1	x	11.1%[13.5 µM]	x	-5.3%
Cc1cc(/C=C2\C(=O)NC(=O)N(Cc3ccccc3Cl)C2=O)c(C)n1-c1ccc(C(=O)O)cc1	-19.3%	u	x	x
CCCCCCCC(=O)NC(Oc1ccccc1[N+](=O)[O-])C(Cl)(Cl)Cl (stereo not drawn)	0.9%	-6.2%	18.3	10µM*
O=[As](O)(O)c1ccc(Cc2ccc([As](=O)(O)O)cc2)cc1	x	2.24µM*	x	3.55µM*
CCC1(CCSC(=N)N)C(=O)NC(=O)NC1=O	x	-0.6%[13.5 µM]	x	-4.9%
C=C(C)CCl	x	2.5%	x	-10.1%
C=C(Cl)CCl	x	20µM*	x	-1.7%
O=c1c2ccccc2[se]n1-c1ccccc1	0.398µM*	0.224µM*	36.0	0.631µM*
Nc1ccc([As](=O)(O)O)cc1	12.6µM*	5.3%	-15.4	1.5%
Nc1ccc([N+](=O)[O-])cc1N	x	-0.7%	x	-3.0%
CN(C)c1ccc(P(=O)(Nc2ccc([N+](=O)[O-])cc2)N2CCOCC2)c(NC(=O)c2cccs2)c1 (stereo not drawn)	-1.4%	-5.8%	-80.1*	u
SMILES	JMJD2E inh	ALDH1A1 inh	PNC assembly inh	HPGD block
c1cncc(C2CCCCN2)c1 (stereo not drawn)	7.3%	-9.0%	x	-17.8%
Cc1cc(/C=C2\C(=O)NC(=O)N(Cc3ccccc3)C2=O)c(C)n1-c1ccc(Cl)c(C(=O)O)c1	u	u	-1.9	17.8µM*
ClC(Cl)c1ccccc1	x	-6.6%	x	-1.3%
Cc1ccc(/C=C2/C(=O)NC(=O)N(CCc3ccc(F)cc3)C2=O)s1	-10.9%	u	u	7.08µM*
CCOP(=O)(OCC)C(NC(=O)c1cccc([N+](=O)[O-])c1)C(Cl)(Cl)Cl (stereo not drawn)	11.1%	x	x	x
Cc1ccc(-c2cn3c(=S)[nH]nc3s2)cc1	6.31µM*	u	19.1	28.2µM*
COC(=O)[C@@H]1[C@@H](O)[C@@]2(O)c3c(OC)cc(OC)cc3O[C@@]2(c2ccc(OC)cc2)[C@H]1c1ccccc1	x	9.3%[13.5 µM]	x	x
O=C1C=CC(=O)C(Cl)=C1	x	1.78µM*	x	1µM*
CCN(CC)c1ccc(NC(=O)c2cccc(C)c2)cc1S(=O)(=O)Nc1ccccc1OC	u	14.1µM*	u	12.6µM*
CCCn1c(=O)c2[nH]c(C3CCCC3)nc2n(CCCOC(=O)c2ccc(S(=O)(=O)F)cc2)c1=O	4.1%	11.2µM*	x	-10.3%
